According to PubChem BioAssay AID2599 (Sanford-Burnham Center for Chemical Genomics, 2010):
The whole screen tested about 330,000 compounds, of which about 5,800 (1.8%) were called active. What follows is part of a selection rich in actives, with near analogues and random picks from the rest. Unmarked numbers belong to inactive results.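 How the source made its calls: active means inhibition above about 50% at the single tested dose (limit read from the data); inactive means the rest.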

Molecular target: Sentrin-specific protease 6 (Homo sapiens) (UniProt Q9GZR1)
Sequence (Q9GZR1 628-1112 limits assumed): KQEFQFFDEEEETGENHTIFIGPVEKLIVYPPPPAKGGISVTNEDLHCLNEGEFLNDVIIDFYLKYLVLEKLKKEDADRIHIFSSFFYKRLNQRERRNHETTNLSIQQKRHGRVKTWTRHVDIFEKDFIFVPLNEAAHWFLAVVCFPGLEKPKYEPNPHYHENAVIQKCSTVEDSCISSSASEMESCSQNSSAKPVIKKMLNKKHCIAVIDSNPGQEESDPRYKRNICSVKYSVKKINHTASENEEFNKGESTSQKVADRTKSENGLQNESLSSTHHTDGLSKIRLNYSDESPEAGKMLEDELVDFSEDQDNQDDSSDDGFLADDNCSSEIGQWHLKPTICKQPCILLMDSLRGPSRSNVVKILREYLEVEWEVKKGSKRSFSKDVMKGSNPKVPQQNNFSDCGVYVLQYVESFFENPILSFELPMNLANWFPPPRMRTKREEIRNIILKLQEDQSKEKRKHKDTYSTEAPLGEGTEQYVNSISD
Assay: inhibition of human SENP6 catalytic domain – biochemical, luminescence, uHTS, primary screen (AID 2599);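 further: plate controls were DMSO wells with enzyme for no effect and DMSO wells lacking enzyme for full effect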
Conditions: Recombinant SENP6 catalytic domain, aminoluciferin luminescence; at 10 µM; stronger effect = higher value

**Q.** Which inhibition does the source give for `Cc1cc(N=Nc2ccc3ccccc3c2)ccc1O` here?
**A.** 98% (active)

**Q.** For `CC(OC(=O)c1cc2ccccc2[nH]1)C(=O)N(C)c1ccccc1` (stereo not drawn), which inhibition is on record?
**A.** -10.7%

**Q.** For `CN(C)CCCNC(=O)c1cc(C(=O)Cc2ccc(Cl)cc2)c[nH]1`, which inhibition is on record?
**A.** -9.62%

**Q.** Which inhibition does the source give for `CSc1nnc2ccc(-c3ccc(C)cc3)nn12` here?
**A.** -11.1%

**Q.** `Cc1ccc(SC(CC(=O)c2ccc(C(C)(C)C)cc2)C(=O)O)cc1` (stereo not drawn) was tested. Which inhibition did it give?
**A.** -11.7%

**Q.** `COc1ccc(-c2sc3ccccc3c2-c2ccc(OCCN3CCOCC3)cc2)cc1` was tested. Which inhibition did it give?
**A.** -11.4%

**Q.** `O=C(c1ccc(S(=O)(=O)c2ccccc2)cc1)N1CCCCCC1` was tested. Which inhibition did it give?
**A.** -8.79%

**Q.** Which inhibition does the source give for `CCCCCC(O)(CCN1CCCCC1)c1ccccc1` (stereo not drawn) here?
**A.** 5.63%

**Q.** How did the inhibition turn out when `CCOC(=O)c1cc(C)sc1NC(=O)C1CCC1` was run?
**A.** -29.2%

**Q.** For `Cc1ccc(-n2cc3ccc([N+](=O)[O-])cc3n2)cc1`, which inhibition is on record?
**A.** 86.9% (active)

**Q.** `O=C(NNS(=O)(=O)c1ccc(F)cc1)C1CCCCC1` was tested. Which inhibition did it give?
**A.** -3.19%

**Q.** Which inhibition does the source give for `Cn1c(=O)c(=O)n(C)c2cc(S(=O)(=O)NCCN3CCN(c4ccccc4F)CC3)ccc21` here?
**A.** -19.5%

**Q.** For `CN(Cc1c(F)cccc1Cl)C(=O)CNC(=O)c1ccc2c(c1)OCO2`, which inhibition is on record?
**A.** -13.3%

**Q.** `CCOc1ccccc1NC(=O)Cn1nnc(C(=O)NCc2cccs2)c1N` was tested. Which inhibition did it give?
**A.** 10.8%

**Q.** With `COc1c(Cl)cc(C(=O)Nc2ccc(Cl)cn2)cc1Cl` as the compound, how does the inhibition read?
**A.** 23.4%

**Q.** How did the inhibition turn out when `O=c1c(-c2cccc(Cl)c2)c[nH]n1-c1ccccc1` was run?
**A.** 50.4% (active)

**Q.** With `Cc1ccc(/C(N)=N/OC(=O)COc2ccc(Cl)c(C)c2)cc1` as the compound, how does the inhibition read?
**A.** -9.12%

**Q.** `Cc1ccc(O)c(CNc2nc3ccccc3n2C)c1` was tested. Which inhibition did it give?
**A.** 51.5% (active)

**Q.** `Cc1cccc(N)c1SC1CCCCC1O` (stereo not drawn) was tested. Which inhibition did it give?
**A.** 14.9%

**Q.** With `Cc1ccc(NC(=O)c2sccc2C)cc1[N+](=O)[O-]` as the compound, how does the inhibition read?
**A.** 82.7% (active)

**Q.** With `Cc1ccc(Cn2ccc(NC(=O)C3C4CCC(C4)C3C(=O)O)n2)cc1` (stereo not drawn) as the compound, how does the inhibition read?
**A.** 13.1%

**Q.** Which inhibition does the source give for `Cc1ccc(NC(=S)N(CCCN2CCCC2)Cc2cccn2Cc2ccc(Cl)cc2)cc1` here?
**A.** -18%

**Q.** For `CC(C)(C)Oc1ccccc1Nc1nc(NCCO)nc(N2CCCC2)n1`, which inhibition is on record?
**A.** -11%

**Q.** Which inhibition does the source give for `O=C(c1ccc2ccccc2n1)N1CCN(c2ccccc2Cl)CC1` here?
**A.** 5.78%

**Q.** Which inhibition does the source give for `O=C(/C=C/c1ccco1)Nc1ccc(Oc2ccccc2)cc1` here?
**A.** 80.1% (active)

**Q.** How did the inhibition turn out when `Cc1cc2oc3ccc(NCCC4CCCN4C)cc3c(=O)c2cc1C` (stereo not drawn) was run?
**A.** 2.23%

**Q.** How did the inhibition turn out when `COc1ccc(S(=O)(=O)N2CCOC23CCN(S(=O)(=O)c2ccc([N+](=O)[O-])cc2)CC3)cc1` was run?
**A.** -0.227%

**Q.** For `CCOC(=O)c1cnc2[nH]c3ccccc3n2c1=O`, which inhibition is on record?
**A.** 83% (active)
